The supplement of paper PMC9694430
Counter-ions that a name gives are not always drawn.

Legend:
Experiment in all cases: thermal shift delta Tm vs DMSO control; higher = stronger stabilization (binding)
Conditions in all cases: 12.5 µM; protein concentration 2 µM
LOC_OS01G57100-cb003 = system: LOC_OS01G57100-cb003
In short: (§1)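 Rice kinase domain constructs were expressed in E. coli, purified, and tested by differential scanning fluorimetry with compound added in DMSO. Each well of a 96-well plate held 19.5 μl of 2 μM kinase in 100 mM potassium phosphate pH 7.5, 150 mM NaCl, 10% glycerol and 5 × SYPRO Orange, and fluorescence was read from 25°C to 95°C at 0.05°C/s. The melting temperature shift is the mean of triplicates, taken against protein with DMSO alone after Boltzmann fitting.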

LOC_OS01G60330-cb001 = system: LOC_OS01G60330-cb001
In short: as §1

LOC_OS01G60700-cb002 = system: LOC_OS01G60700-cb002
In short: as §1

LOC_OS01G63280-cb003 = system: LOC_OS01G63280-cb003
In short: as §1

LOC_OS01G67340-cb003 = system: LOC_OS01G67340-cb003
In short: as §1

LOC_OS01G70970-cb002 = system: LOC_OS01G70970-cb002
In short: as §1

LOC_OS02G07810-cb001 = system: LOC_OS02G07810-cb001
In short: as §1

LOC_OS02G08530-cb003 = system: LOC_OS02G08530-cb003
In short: as §1

LOC_OS02G14120-cb001 = system: LOC_OS02G14120-cb001
In short: as §1

LOC_OS02G17970-cb001 = system: LOC_OS02G17970-cb001
In short: as §1

| SMILES | thermal shift delta Tm (LOC_OS01G57100-cb003) | thermal shift delta Tm (LOC_OS01G60330-cb001) | thermal shift delta Tm (LOC_OS01G60700-cb002) | thermal shift delta Tm (LOC_OS01G63280-cb003) | thermal shift delta Tm (LOC_OS01G67340-cb003) | thermal shift delta Tm (LOC_OS01G70970-cb002) | thermal shift delta Tm (LOC_OS02G07810-cb001) | thermal shift delta Tm (LOC_OS02G08530-cb003) | thermal shift delta Tm (LOC_OS02G14120-cb001) | thermal shift delta Tm (LOC_OS02G17970-cb001) |
| --- | --- | --- | --- | --- | --- | --- | --- | --- | --- | --- |
| CN1CCN(Cc2ccc(NC(=O)Nc3ccc(Oc4ccnc(N)n4)cc3)cc2C(F)(F)F)CC1 | -0.21 °C | 0.73 °C | 1.34 °C | 8.29 °C | 0.95 °C | 2.3 °C | 0.57 °C | 2.59 °C | 6.74 °C | 1 °C |
| OCCn1cc(-c2ccc3c(c2)CC/C3=N\O)c(-c2ccncc2)n1 | 0.82 °C | 1.25 °C | 0.99 °C | 0.67 °C | -0.31 °C | 0.26 °C | 1.43 °C | 1 °C | 0.49 °C | 0.48 °C |
| CCOc1cc2ncc(C#N)c(Nc3ccc(OCc4ccccn4)c(Cl)c3)c2cc1NC(=O)/C=C/CN(C)C [Neratinib (HKI-272)] | 1.51 °C | 0.66 °C | 1.67 °C | 1.02 °C | 1.41 °C | 0.3 °C | 0.52 °C | 1 °C | 1.97 °C | 1.71 °C |
| CC(C)(C)S(=O)(=O)c1ccc2nccc(Nc3n[nH]c4ccc(F)cc34)c2c1 | 0.91 °C | 0.99 °C | 0.81 °C | -0.25 °C | 0.66 °C | 0.6 °C | 0.19 °C | 0.61 °C | 0.25 °C | 0.37 °C |
| O=C(Nc1nc2cccc(-c3ccc(CN4CCS(=O)(=O)CC4)cc3)n2n1)C1CC1 [Filgotinib (GLPG0634)] | 1.32 °C | 2.66 °C | 0.53 °C | 0.12 °C | 0.43 °C | 0.37 °C | 0.52 °C | 0.93 °C | 2.91 °C | 0.47 °C |
| O=C(Nc1cccc(Cl)c1)Nc1ncc(CCNc2ncnc3ccsc23)s1 [SNS-314 Mesylate] | 2.62 °C | 3.98 °C | 1.44 °C | 2.76 °C | 0.53 °C | 1.48 °C | 2.27 °C | 2.1 °C | 4.25 °C | 1.27 °C |
| C#Cc1cccc(Nc2ncnc3cc(OCCOC)c(OCCOC)cc23)c1 [Erlotinib] | -0.31 °C | -0.11 °C | 0.43 °C | -0.09 °C | 0.02 °C | 0.34 °C | -0.06 °C | 0.9 °C | 1.45 °C | 0.75 °C |
| CS(=O)(=O)c1ccc(-c2cnc(N)c(C(=O)Nc3ccccc3)n2)cc1 | 0.59 °C | 1.29 °C | 0.17 °C | 0.26 °C | 0.52 °C | 1.04 °C | 0.54 °C | 0.71 °C | -0.32 °C | -0.36 °C |
| O=c1ncn2nc(Sc3ccc(F)cc3F)ccc2c1-c1c(Cl)cccc1Cl | 1.7 °C | 0.91 °C | 0.86 °C | 0.47 °C | -0.29 °C | 0.12 °C | 0.79 °C | 0.67 °C | 0.31 °C | 0.56 °C |
| COc1cc2ncnc(Nc3ccc(F)c(Cl)c3)c2cc1NC(=O)/C=C/CN1CCCCC1 | 2.23 °C | 2.36 °C | 1.39 °C | 0.37 °C | 1.76 °C | 0.52 °C | 1.55 °C | 1.7 °C | 0.41 °C | 1.92 °C |
| COc1cc(Nc2ncc3c(n2)-c2ccc(Cl)cc2C(c2c(F)cccc2OC)=NC3)ccc1C(=O)O [Alisertib (MLN8237)] | 0.2 °C | 0.56 °C | 0.66 °C | 0.76 °C | 0.39 °C | 0.83 °C | 0.08 °C | 0.3 °C | 4.62 °C | 0.21 °C |
| CC(C)(C)c1ccc(S(=O)(=O)/C=C/C#N)cc1 | 3.12 °C | -0.21 °C | 1.42 °C | -3.74 °C | 0.12 °C | -4.09 °C | 0.63 °C | 1.02 °C | -0.46 °C | 5.71 °C |
| O=C(Nc1cccc(Nc2ncc(Br)c(NCCc3cnc[nH]3)n2)c1)N1CCCC1 | 1.45 °C | 12.3 °C | 0.44 °C | 0.73 °C | 2 °C | 9.39 °C | 0.15 °C | 2.7 °C | 10.6 °C | 0.3 °C |
| C[C@H](CN(C)C)Oc1nc(Nc2cc3cccc(Cl)c3cn2)cnc1C#N | 0.95 °C | 1.48 °C | 1.39 °C | 0.39 °C | 0.6 °C | 0.34 °C | 0.31 °C | 1.68 °C | 2.95 °C | 2.26 °C |
| C[C@@H](NC(=O)c1ncnc(N)c1Cl)c1ncc(C(=O)Nc2cc(C(F)(F)F)c(Cl)cn2)s1 | 0.35 °C | 1.01 °C | 1.42 °C | 1.75 °C | 0.42 °C | 0.8 °C | 0.35 °C | 0.67 °C | 0.58 °C | 0.7 °C |
| Cc1c(C(=O)Nc2ccc(Oc3ccnc4[nH]cc(-c5ccccc5)c34)c(F)c2)c(=O)n(-c2ccc(F)cc2)n1C | 1.48 °C | 5.65 °C | 1.25 °C | 5.92 °C | 1.81 °C | 1.29 °C | 0.68 °C | 3.76 °C | 6.85 °C | 1.44 °C |
| N#Cc1c(Oc2ccc(F)c(NC(=O)Cc3cccc(C(F)(F)F)c3)c2)ccc2nc(NC(=O)C3CC3)sc12 | 2.29 °C | 1.23 °C | 1.86 °C | 0.73 °C | 0.52 °C | 0.34 °C | 0.79 °C | 0.98 °C | 0.68 °C | 0.88 °C |
| Nc1nccc(Oc2ccc3c(C(=O)Nc4cccc(C(F)(F)F)c4)cccc3c2)n1 | 1.31 °C | 1.99 °C | 0.86 °C | 7.54 °C | 0.91 °C | 0.71 °C | 0.76 °C | 0.59 °C | 1.14 °C | 1.47 °C |
| O=C1NC(=O)/C(=C/c2cccc(C(F)(F)F)c2)S1 | 0.63 °C | 0.3 °C | 0.3 °C | 0.28 °C | 0.15 °C | 0.3 °C | 0.46 °C | 0.44 °C | -0.36 °C | 0.43 °C |
| Cn1cc(-c2cnn3c(N)c(Br)c([C@@H]4CCCNC4)nc23)cn1 | -0.78 °C | 1.36 °C | 0.1 °C | 0.91 °C | 0.29 °C | 0.3 °C | 2.88 °C | 0.14 °C | 3.6 °C | -0.03 °C |
